# ERK EGF block: qHTS Assay for Inhibitors of the ERK Signaling Pathway using a Homogeneous Screening Assay; Stimulation with EGF | HEK293-V1b, EGF-stimulated phospho-ERK AlphaScreen | Potency, µM (highest dose often 11.5 µM), for inactives: at the top dose activity change, negative = inhibition, most hits filed as inhibitors | hit rate 0.41% among 130,000 | AID 1454, 2008; active = well fitted inhibition curve with a large enough effect;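 note: plate controls were stimulated vehicle wells for no effect and unstimulated vehicle basal for full effect; nearly all actives have a fitted effect of over 55% in size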
#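 HEK293 cells stably expressing V1b receptor, serum-reduced (1% FBS) overnight, pretreated 30 min with compound, then stimulated 5 min with 25 nM EGF; phospho-ERK detected by AlphaScreen SureFire. AC50 from Hill fits, normalized to DMSO and EGF.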
# Numbers without * were called inactive; [ ] = dose if it differs, or a comment. The sample as a whole holds a higher share of hits than the screen did. Potency is the fitted concentration of half-maximal effect.
SMILES,ERK EGF block
CCOC(=O)c1c(NC(=O)c2ccc(C)cc2)sc2c1CC(C)(C)NC2(C)C,0%[57.5 µM]
CC(=O)N(C1=C(Cl)C(=O)c2ccccc2C1=O)C1CCCCC1,25µM*
O=C(CSc1nc2ccccc2c(=O)n1-c1ccccc1)N1CCC1,-7%
COc1ccc(CCN2C(=O)CC(NC34CC5CC(CC(C5)C3)C4)C2=O)cc1OC (centres undefined),-5%
Cc1cc2ccccn2c1C(=O)c1cc([N+](=O)[O-])cc([N+](=O)[O-])c1,28µM*
CCC(/C=C1\Sc2ccc(OC)cc2N1CCO)=C\c1sc2ccc(OC)cc2[n+]1CCO,14µM*
CN(C)c1ccc(/C=C(/C(=O)c2ccc(Cl)cc2Cl)n2cncn2)cc1,5%
O=C1/C(=C\c2ccc(-c3ccccc3[N+](=O)[O-])o2)C(c2ccccc2)=NN1c1ccccc1,28µM*
OCC1OC(n2cnc3c(=S)nc[nH]c32)C(O)C1O (centres undefined),16%
COc1ccc2sc(/C=C/c3ccccc3O)[n+](C)c2c1,-8%
O=C(NC(=S)N1CCCCC1)c1cccnc1,-15%[57.5 µM]
NC(=O)Cc1nc2scc(-c3ccccc3)c2c(=O)[nH]1,-3%
COCCNc1nc(C)nc2c1nc(-c1ccccc1)n2C1CCN(Cc2ccccc2)C1 (centres undefined),4%
COc1ccc2cccc(N3CCN(CCNC(=O)c4ccc(F)cc4)CC3)c2c1,-19%
Fc1ccc(CSc2ncnc3c2oc2ccccc23)cc1,7%
O=c1cc(-c2ccc(O)c(O)c2)oc2cc(O)cc(O)c12,-5%
CC(N)(Cc1ccc(O)c(O)c1)C(=O)O (centres undefined),9%
CCCn1c(=O)[nH]c2nc(-c3ccc(S(=O)(=O)O)cc3)[nH]c2c1=O,2%
O=C(O[C@@H]1Cc2c(O)cc(O)cc2OC1c1ccc(O)c(O)c1)c1cc(O)c(O)c(O)c1 (some centres undefined),13%
CCc1ccc(-n2cccc2/C=C2/C(=N)N3C(=NC2=O)SN=C3S(C)(=O)=O)cc1,6%
O=C(N[C@@H](Cc1ccccc1)C(=O)OCc1ccccc1)c1nc[nH]c1C(=O)NC(c1ccccc1)c1ccccc1,40µM*
CC(C)c1ccc(/C=C/C(=O)Nc2ccc(CN3CCOCC3)cc2)cc1,35µM*
CC(C)=CCCC1(C)C=Cc2c(c(C)cc3c2[nH]c2ccccc23)O1 (centres undefined),0%
CC1(C)CC(=O)c2c(oc3cc4c(cc23)OCO4)C1,3%
CCOC(=O)Cc1csc(NC(=O)/C=C/c2ccc(Br)o2)n1,35µM*
SMILES,ERK EGF block
O=C1/C(=C/c2ccccn2)SC(=S)N1c1cccc(O)c1,4%[57.5 µM]
Cc1ccc(O)c(C(=O)c2cc(C#N)c(=O)n(C(C)c3ccccc3)c2)c1 (centres undefined),0%
CN(C)Cc1ccccc1-c1ccc2ncnc(NCc3ccccc3)c2c1,16%
Cc1ccc(OCC(=O)NNC(=O)CSc2ncnc3sc(C)c(C)c23)cc1,-1%
CCC/C=C/C(C)O (centres undefined),-11%
O=[N+]([O-])c1ccc(Nc2ccccn2)c([N+](=O)[O-])c1,-9%
CCCN1C[C@H](CSC)C[C@H]2c3cccc4[nH]cc(c34)C[C@@H]21,-6%[25.7 µM]
CN1CCc2cc3c(cc2C(=O)Cc2ccc4c(c2C1)OCO4)OCO3,-13%
CCCCCC(=O)/C=C/C=C\C/C=C\C/C=C\CCCC(=O)O,5%
O=C(NCC1CCCCC1)c1nnc(C(=O)NCC2CCCCC2)c2c1[nH]c1ccccc12,-10%
COc1ccc(-c2coc3ccc(OC4OC(COC(C)=O)C(OC(C)=O)C(OC(C)=O)C4OC(C)=O)cc3c2=O)cc1 (centres undefined),-5%
CC(=O)/C(=N/Nc1ccccc1[N+](=O)[O-])N1CCCc2ccccc21,13µM*
Cc1ccc(S(=O)(=O)Nc2cnc3ccccc3c2)cc1,-3%
O=C(O)c1cccc(Nc2ncnc3ccc(Br)cc23)c1,-9%[57.5 µM]
Cc1cc(NC(=O)c2ccccc2F)on1,-3%
CC(=O)Oc1ccc2c(c1C(C)C)CCC1C(C)(C)CCC[C@@]21C (some centres undefined),7%
Cc1ccc(-c2cc(C(=O)Nc3ccccn3)c3ccccc3n2)o1,-4%
Cc1ccc(C(=O)N/N=C\c2ccc(-c3ccc(Cl)c(Cl)c3)o2)cn1,18µM*
Cn1nc(-c2ccccc2)c(N2CCCCC2)cc1=O,6%
O=C1CCCC1C(O)c1ccc2ccccc2c1 (centres undefined),12%
CNC(=O)[C@H]1O[C@@H](n2cnc3c(N)ncnc32)[C@H](O)[C@H]1O,10%
Cc1nn(-c2nnc(NCc3ccccc3)nn2)c(C)c1Br,22µM*

# Screening results deposited in PubChem by National Center for Advancing Translational Sciences (NCATS).
